Pf Dd2 inh – Plasmodium falciparum Dd2 growth inhibition. actives 4.3% (n = 120,000). AID 1347417. Potency, µM (highest dose often 28.9 µM), actives largely listed as inhibitors. P. falciparum Dd2 growth, SYBR Green, 72 h; active = well fitted inhibition curve with a large enough effect; note: nearly all actives have a fitted effect of over 65% in size
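Infected erythrocytes (Dd2, 0.3% parasitemia, 2.5% hematocrit final) are added to compound in RPMI-1640/Albumax II medium, grown 72 h at 37C in low oxygen, then lysed with saponin/Triton-X containing SYBR Green and read by fluorescence.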
A number is an active result; n = inactive; [ ] = dose if it differs, or a comment. Shown is part of a subset that was picked to be rich in hits.

SMILES	Pf Dd2 inh
COc1ccc(F)c(CN2CCCC3(CCN(C(=O)c4ccsc4)C3)C2)c1 (stereo not given)	n
O=c1n(-c2ccc(F)cc2F)nc2n1CCN(CC1CC1)C2	n
COc1cccc(C2C(C(=O)Nc3ccccc3)=C(C)Nc3nc(-c4ccccc4)nn32)c1OC (stereo not given)	n
CCn1cc(S(=O)(=O)c2ccccc2)c(=O)c2cc(C)ccc21	n
CCc1cccc(NC(=O)Cn2c(Nc3cc(C)cc(C)c3)nc(C)cc2=O)c1	n
O=C([C@@H]1C[C@H](F)CN1C(=O)Nc1cccc(Br)c1)N1CCCCC1	n
Cc1noc2ncnc(N3CCCC(C(=O)NCCC(C)C)C3)c12 (stereo not given)	n
CCN1CCN(CCCNC(=O)Cn2c(-c3cccs3)cc3ccccc32)CC1	n
COc1ccc(-c2n[nH]c3c2CC(=O)N(Cc2ccccc2F)C3)cc1F	n
Cc1nc(NC(=O)NC2CCN(Cc3ccccc3)CC2)nn1C	n
CCNC(=O)c1c(C)oc2c1CN(Cc1ccc(Br)o1)CC2	7.94µM
O=C(NCc1ccco1)c1ccc2c(c1)N(Cc1ccccc1)C(=O)c1ccccc1S2(=O)=O	n
COc1ccc(-c2nc(C(C)C)nc3c2CCN(C(=O)NC2CCCC2)CC3)cc1	n
COc1ccc(Cl)cc1NC(=O)Cn1c(-c2ccccc2)nc(C)c(CCO)c1=O	n
Cc1ccoc1C(=O)N1CCC(N2CCCC(C(=O)NCc3ccccc3)C2)CC1 (stereo not given)	n
CCN1C(=O)C(CC(=O)NC2CCCCCC2)Sc2ncccc21 (stereo not given)	n
COc1cccc(C2NC(=O)c3n[nH]c(-c4cccs4)c32)c1 (stereo not given)	n
CN(CCN1CCOCC1)C(=O)c1cc(COc2cccc(F)c2)[nH]n1	n
Cc1nc2c(C(=O)NC(C)c3ccccc3)cnn2c(C)c1Cc1ccccc1 (stereo not given)	8.9µM
CC(=O)N1CCc2c(sc3c2c(=O)n(-c2ccccc2)c(=O)n3CC(=O)Nc2cc(C)cc(C)c2)C1	n
COc1cccc(-c2nc(-c3nnn4c3COC(c3ccccc3Cl)C4)no2)c1 (stereo not given)	n
FC(F)(F)c1cccc(N2CCN(Cc3nnc(-c4ccccc4)o3)CC2)c1	n
Cc1ccc(C(=O)Nc2cc(-c3cn4cccnc4n3)ccc2C)cc1C	n
COC(=O)c1ccccc1NC(=O)CSc1nc(=O)cc(N)n1-c1ccccc1	n
COc1ccc2cc(C(=O)NCC(=O)N3CCCCCCNC(=O)CC3c3ccccc3)[nH]c2c1 (stereo not given)	14µM
SMILES	Pf Dd2 inh
CCOC(=O)C1(C/C=C/c2ccccc2)CCCNC1 (stereo not given)	3.98µM
O=C(NC1CCN(c2nc3ncccc3o2)CC1)c1ccccc1	n
O=C(CCc1nc(-c2cccs2)no1)Nc1ccc([N+](=O)[O-])cc1	11µM
COc1ccc(-c2cn3c(n2)CO[C@@H](CNC(=O)c2ccccc2OC)C3)cc1	n
Cc1ccccc1Nc1nn2c(=O)c3ccc(C(=O)N4CCCC(C)C4)cc3nc2s1 (stereo not given)	n
O=C(O)c1ccccc1C(=O)N[C@H]1CO[C@H]2[C@@H]1OC[C@@H]2n1nnnc1Oc1ccc(-n2ccnc2)cc1	n
O=C(Nc1ccc2ncnc(N3CCCC3)c2c1)c1ccc(F)cc1Cl	n
Cc1nc(CN2CC3(CCN(C)C3)c3cc(C(=O)NCc4ccccc4)ccc32)cs1 (stereo not given)	n
COc1ccc(C(=O)c2oc3ccccc3c2NC(=O)c2ccc(F)cc2)cc1	n[5.79 µM]
CCOC(=O)C1=C(C)N(Cc2ccc(C(=O)N3CCCCC3)cc2)C(=O)CC1c1cccc(C)c1 (stereo not given)	5µM
O=C1COc2ccc(-c3ccncc3)nc2CN1Cc1ccccc1	n
CCn1cc(CN2CCCC23CCN(c2cc(C)nc4ccccc24)CC3)c(C)n1	2µM
CC(=O)N1CCC(C(=O)NCCc2ncc(C)n2C2CCC2)CC1	n
O=C1CCN(C(=O)c2ccco2)CCCC(C(=O)NCc2ccccc2)CCN1 (stereo not given)	n
Cc1ccc(C(=O)N2CCC3(CC2)N=C(c2cccc(Br)c2)NO3)s1	n
Cc1cnc(CCNC(=O)c2ccc(C#N)cc2)n1C1CCC1	n
CC(=O)c1cccc(N2C(=O)[C@@H]3[C@@H](CCN3C(=O)C(C)(C)C)N(Cc3cccc(F)c3)C2=O)c1	n
Cc1nc2c(c(-c3ccc(Cl)cc3)n1)CCN(C(=O)c1ccccc1F)CC2	n
O=C(c1ccccc1Cl)N1CCN(CCc2ccccn2)CC1	3.55µM
Cc1ccc2c(C(=O)Nc3ccc(Cl)nc3)cnn2c1	n
CCn1ccc2sc(C)c(C(=O)NCc3cccc(Cl)c3)c2c1=O	n
COCCc1nc(CNC(=O)C2CCCN(C(=O)N(C)C)C2)no1 (stereo not given)	n
CCN1c2cc(C(=O)Nc3ccc(C)cc3)ccc2C(=O)N2CCCCCC21 (stereo not given)	n
O=C1Nc2ccccc2CC12CCN2Cc1ccsc1 (stereo not given)	n
CCN1CCN(c2nc3c(s2)CN(Cc2ccco2)CC3)CC1	n
SMILES	Pf Dd2 inh
Cn1ccnc1CN1C[C@@H](F)[C@@H](OCc2nc3ccc(F)cc3[nH]2)C1	n
COc1nc2nc(CCc3ccccc3)n(C)c2cc1Nc1ccncn1	n
Cc1cccc(OCC(=O)N2CCC(c3n[nH]c(=O)n3Cc3ccc(F)cc3)CC2)c1	11.2µM
Cc1ccc(CNC(=O)c2cc(S(=O)(=O)N3CCCCC3)cn2C)cc1	n
COc1ccc(C(=O)Nc2cccc(-c3nnc4n3CCCC4)c2)cc1OC	5.01µM
COCCNC(=O)c1ccc(OC)cc1OC1CCN(Cc2cccc3cccnc23)CC1	n
O=C(CCC1N=C2c3ccccc3N=C(SCC(=O)Nc3ccccc3F)N2C1=O)NCc1cccs1 (stereo not given)	n
CCn1c(C2CCN(C(=O)CCNC(=O)c3ccc(F)cc3)CC2)n[nH]c1=O	n
CC1CCN(C(=O)[C@@H](C)C2CC[C@@]3(C)CC[C@H](NC(=O)c4ccccn4)[C@@H](C)[C@@H]3[C@H]2O)CC1 (stereo not given in full)	n
COc1cccc(-n2c(SCc3cccc(C)c3)nc3c([nH]c4ccccc43)c2=O)c1	10µM
O=C(NCc1cccc(C(F)(F)F)c1)c1cccc2c1CCN2C(=O)C1CC1	n
COCCN1C(=O)CO[C@H]2CN(Cc3ccccc3)C[C@H]21	n
COc1ccccc1C(=O)N1CCC(N2CCCC2=O)CC1	n
CCOc1ccccc1C(=O)N1CCN(CCc2ccccn2)CC1	3.98µM
COc1ccc(-c2ccnc3nc(-c4ccccc4OC)nn23)c(F)c1	n
OCC1(CN2CCCC2)CCN(Cc2cccc(O)c2)CC1	n
CC(C)c1ccc(CN2CCCC(O)(CNCCN3CCNCC3)C2=O)cc1 (stereo not given)	n
Cc1noc(C)c1C(=O)NC1CCCc2c1[nH]c1ccc(F)cc21 (stereo not given)	n
Cc1ccccc1-c1nc(Cn2ccnc2C(C)C)c(C)o1	11.2µM
CN(C)c1nc2c(c(=O)[nH]1)CCN(Cc1ccccc1Cl)CC2	n[5.79 µM]
Cc1cnc(C(=O)N2CCCCCCNC(=O)[C@@H]3CCC[C@@H]32)cn1	n
CCCn1ccnc1-c1c(-c2ccccc2)ncn1CCCC(=O)OC	n

High-throughput results as filed in PubChem.
